From PubChem BioAssay AID1159580 (chemical genetic matrix, 2015)
Values joined by “and” are separate entries in the source; they are usually repeats but may differ in a detail not shown here. Equal entries are not always repeated. Out of some 5,500 compounds screened, about 2,000 (36%) were called active. Inconclusive results (about 18%) are left out. Rule as the data show it: active = normalized growth mostly below about 0.91 (no sharp cut-off); inconclusive = no clear call, values can overlap the other calls; inactive = mostly above about 0.92. Some of the results follow. Where a structure was tested more than once in an assay, its records may differ in their call.

Assay: chemical genetic growth profiling, strain panel (AID 1159580);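 also: tested at 20 µM; growth read once vehicle control cultures reached saturation at 30 °C; 1 = growth at the plate median or of vehicle wells; lower values mean less growth of the strain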
Details: growth OD

Measured: normalized growth

C/C=C/CC(C)C(O)C1C(=O)NC(CC)C(=O)N(C)CC(=O)N(C)C(CC(C)C)C(=O)NC(C(C)C)C(=O)N(C)C(CC(C)C)C(=O)NC(C)C(=O)NC(C)C(=O)N(C)C(CC(C)C)C(=O)N(C)C(CC(C)C)C(=O)N(C)C(C(C)C)C(=O)N1C (stereo unspecified)
inactive: S. cerevisiae deletion strains, locus YJR075W, strain HOC1, stronger effect = lower value 0.978 | S. cerevisiae deletion strains, locus YKL009W, strain mrt4, stronger effect = lower value 1.01 | S. cerevisiae deletion strains, locus YKL068W, stronger effect = lower value 1 | S. cerevisiae deletion strains, locus YKL085W, strain MDH1 (second series), stronger effect = lower value 0.984 | S. cerevisiae deletion strains, locus YKL085W, strain MDH1, stronger effect = lower value 0.984 | S. cerevisiae deletion strains, locus YKL160W, strain elf1, stronger effect = lower value 1.04 | S. cerevisiae deletion strains, locus YKL190W, strain CNB1, stronger effect = lower value 0.999 | S. cerevisiae deletion strains, locus YKR026C, strain gcn3, stronger effect = lower value 1.01 | S. cerevisiae deletion strains, locus YKR091W, strain srl3, stronger effect = lower value 1.02 | S. cerevisiae deletion strains, locus YLL001W, strain dnm1, stronger effect = lower value 1.02 | S. cerevisiae deletion strains, locus YLL026W, stronger effect = lower value 1.01 | S. cerevisiae deletion strains, locus YLL041C, strain sdh2, stronger effect = lower value 1.02 | S. cerevisiae deletion strains, locus YLR027C, strain aat2, stronger effect = lower value 1.02 | S. cerevisiae deletion strains, locus YLR058C, strain SHM2, stronger effect = lower value 1.01 | S. cerevisiae deletion strains, locus YLR102C, strain apc9, stronger effect = lower value 1.01 | S. cerevisiae deletion strains, locus YLR113W, strain HOG1, stronger effect = lower value 0.986 | S. cerevisiae deletion strains, locus YLR221C, strain rsa3, stronger effect = lower value 1.02 | S. cerevisiae deletion strains, locus YLR258W, strain gsy2, stronger effect = lower value 1.01 | S. cerevisiae deletion strains, locus YLR268W, strain sec22, stronger effect = lower value 1.01 | S. cerevisiae deletion strains, locus YLR320W, strain mms22, stronger effect = lower value 1.01 | S. cerevisiae deletion strains, locus YLR330W, strain CHS5, stronger effect = lower value 1.01 | S. cerevisiae deletion strains, locus YLR357W, strain rsc2, stronger effect = lower value 0.978 | S. cerevisiae deletion strains, locus YLR370C, strain arc18, stronger effect = lower value 1.01 | S. cerevisiae deletion strains, locus YLR371W, strain rom2, stronger effect = lower value 1.03 | S. cerevisiae deletion strains, locus YLR384C, strain iki3, stronger effect = lower value 1.01 | S. cerevisiae deletion strains, locus YLR418C, strain cdc73, stronger effect = lower value 0.925 | S. cerevisiae deletion strains, locus YML016C, strain PPZ1, stronger effect = lower value 1.02 | S. cerevisiae deletion strains, locus YML032C, strain rad52, stronger effect = lower value 1.04 | S. cerevisiae deletion strains, locus YML120C, strain ndi1, stronger effect = lower value 1.02 | S. cerevisiae deletion strains, locus YML124C, strain tub3, stronger effect = lower value 1.03 | S. cerevisiae deletion strains, locus YMR058W, strain fet3, stronger effect = lower value 1.02 | S. cerevisiae deletion strains, locus YMR078C, strain ctf18, stronger effect = lower value 1.01 | S. cerevisiae deletion strains, locus YMR125W, strain sto1, stronger effect = lower value 0.915 | S. cerevisiae deletion strains, locus YMR129W, stronger effect = lower value 1.01 | S. cerevisiae deletion strains, locus YMR205C, strain PFK2, stronger effect = lower value 0.978 | S. cerevisiae deletion strains, locus YMR223W, strain ubp8, stronger effect = lower value 1.04 | S. cerevisiae deletion strains, locus YMR263W, strain SAP30, stronger effect = lower value 0.99 | S. cerevisiae deletion strains, locus YNL067W, strain RPL9B, stronger effect = lower value 0.97 | S. cerevisiae deletion strains, locus YNL071W, strain lat1, stronger effect = lower value 1.03 | S. cerevisiae deletion strains, locus YNL128W, strain TEP1, stronger effect = lower value 0.948 | S. cerevisiae deletion strains, locus YNL153C, strain GIM3, stronger effect = lower value 0.97 | S. cerevisiae deletion strains, locus YNL175C, strain NOP13, stronger effect = lower value 0.963 | S. cerevisiae deletion strains, locus YNL183C, strain NPR1, stronger effect = lower value 0.955 | S. cerevisiae deletion strains, locus YNL197C, strain WHI3, stronger effect = lower value 0.955 | S. cerevisiae deletion strains, locus YNL209W, strain ssb2, stronger effect = lower value 1.01 | S. cerevisiae deletion strains, locus YNL224C, strain SQS1, stronger effect = lower value 0.966 | S. cerevisiae deletion strains, locus YNL233W, strain BNI4, stronger effect = lower value 0.986 | S. cerevisiae deletion strains, locus YNL248C, strain rpa49, stronger effect = lower value 1.02 | S. cerevisiae deletion strains, locus YNL250W, strain rad50, stronger effect = lower value 1.01 | S. cerevisiae deletion strains, locus YNL271C, strain bni1, stronger effect = lower value 1.01 | S. cerevisiae deletion strains, locus YNL298W, strain CLA4, stronger effect = lower value 0.987 | S. cerevisiae deletion strains, locus YNL307C, strain MCK1, stronger effect = lower value 1.04 | S. cerevisiae deletion strains, locus YNL322C, strain KRE1 (second series), stronger effect = lower value 1.01 | S. cerevisiae deletion strains, locus YNL322C, strain KRE1, stronger effect = lower value 1.03 and 1 | S. cerevisiae deletion strains, locus YNR049C, strain mso1, stronger effect = lower value 1.02 | S. cerevisiae deletion strains, locus YNR052C, strain pop2, stronger effect = lower value 1.04 | S. cerevisiae deletion strains, locus YOL006C, strain TOP1, stronger effect = lower value 0.83 | S. cerevisiae deletion strains, locus YOL012C, strain htz1 1.73 | S. cerevisiae deletion strains, locus YOL147C, strain pex11, stronger effect = lower value 1.02 | S. cerevisiae deletion strains, locus YOR001W, strain rrp6, stronger effect = lower value 1.03 | S. cerevisiae deletion strains, locus YOR061W, strain CKA2, stronger effect = lower value 0.967 | S. cerevisiae deletion strains, locus YOR069W, strain VPS5, stronger effect = lower value 1.02 | S. cerevisiae deletion strains, locus YOR070C, strain gyp1, stronger effect = lower value 1.01 | S. cerevisiae deletion strains, locus YOR080W, strain dia2, stronger effect = lower value 1 | S. cerevisiae deletion strains, locus YOR083W, strain WHI5 (second series), stronger effect = lower value 0.869 | S. cerevisiae deletion strains, locus YOR083W, strain WHI5, stronger effect = lower value 1.02 | S. cerevisiae deletion strains, locus YOR106W, strain vam3, stronger effect = lower value 0.975 | S. cerevisiae deletion strains, locus YOR136W, strain idh2, stronger effect = lower value 1.03 | S. cerevisiae deletion strains, locus YOR144C, strain elg1, stronger effect = lower value 1.02 | S. cerevisiae deletion strains, locus YOR184W, strain ser1, stronger effect = lower value 1.03 | S. cerevisiae deletion strains, locus YOR231W, strain MKK1, stronger effect = lower value 0.975 | S. cerevisiae deletion strains, locus YOR265W, strain rbl2, stronger effect = lower value 1.02 | S. cerevisiae deletion strains, locus YOR270C, strain vph1, stronger effect = lower value 0.895 | S. cerevisiae deletion strains, locus YOR290C, strain snf2, stronger effect = lower value 0.995 | S. cerevisiae deletion strains, locus YOR316C, strain cot1, stronger effect = lower value 1.01 | S. cerevisiae deletion strains, locus YPL051W, strain arl3, stronger effect = lower value 1.02 | S. cerevisiae deletion strains, locus YPL055C, strain LGE1, stronger effect = lower value 0.949 | S. cerevisiae deletion strains, locus YPL078C, strain atp4, stronger effect = lower value 1.02 | S. cerevisiae deletion strains, locus YPL106C, strain sse1, stronger effect = lower value 0.944 | S. cerevisiae deletion strains, locus YPL240C, strain hsp82, stronger effect = lower value 1.02 | S. cerevisiae deletion strains, locus YPL241C, strain CIN2, stronger effect = lower value 1.01 and 0.975 | S. cerevisiae deletion strains, locus YPL256C, strain CLN2, stronger effect = lower value 1.02 | S. cerevisiae deletion strains, locus YPR119W, strain clb2, stronger effect = lower value 1.02 | S. cerevisiae deletion strains, locus YPR141C, strain kar3, stronger effect = lower value 1 | S. cerevisiae deletion strains, locus YPR163C, strain tif3, stronger effect = lower value 1.02 | S. cerevisiae deletion strains, locus YPR167C, strain met16, stronger effect = lower value 1.02 | S. cerevisiae deletion strains, strain wtn01, stronger effect = lower value 1.02 | S. cerevisiae strains, strain wild type, stronger effect = lower value 1
active: S. cerevisiae deletion strains, locus YKR001C, strain vps1, stronger effect = lower value 0.619 | S. cerevisiae deletion strains, locus YLR039C, strain RIC1, stronger effect = lower value 0.621 | S. cerevisiae deletion strains, locus YLR262C, strain YPT6 (second series), stronger effect = lower value 0.573 | S. cerevisiae deletion strains, locus YLR262C, strain YPT6, stronger effect = lower value 0.509 | S. cerevisiae deletion strains, locus YLR342W, strain FKS1 (second series), stronger effect = lower value 0.173 | S. cerevisiae deletion strains, locus YLR342W, strain FKS1, stronger effect = lower value 0.247 | S. cerevisiae deletion strains, locus YMR231W, strain pep5, stronger effect = lower value 0.404
0.292 (active) and 1.01 (inactive): S. cerevisiae deletion strains, locus YMR307W, strain GAS1, stronger effect = lower value
